Unmarked numbers belong to inactive results. The rule behind the calls is not given here.
Target: L-lactate dehydrogenase (Plasmodium falciparum (isolate CDC / Honduras)) (UniProt Q27743)
Assay: PfLDH activity inhibition – cell lysate, 3D7 strain, counter-screen for P. falciparum growth inhibition project (AID 2304);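 note: 0% = vehicle and 100% = reference inhibitor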
Settings: P. falciparum 3D7 crude extract, LDH APAD/NBT absorbance; at 2 µM; stronger effect = higher value

Sequence of L-lactate dehydrogenase (Plasmodium falciparum (isolate CDC / Honduras)) (Q27743 whole entry, looked up): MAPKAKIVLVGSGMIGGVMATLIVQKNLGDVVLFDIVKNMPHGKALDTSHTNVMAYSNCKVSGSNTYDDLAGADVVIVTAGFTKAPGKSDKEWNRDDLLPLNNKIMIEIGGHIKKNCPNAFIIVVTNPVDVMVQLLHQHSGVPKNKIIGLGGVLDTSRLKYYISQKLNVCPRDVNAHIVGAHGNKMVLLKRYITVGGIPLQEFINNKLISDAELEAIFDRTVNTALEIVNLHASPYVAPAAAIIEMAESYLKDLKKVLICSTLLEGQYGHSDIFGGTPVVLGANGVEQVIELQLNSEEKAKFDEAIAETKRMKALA

Compound	inhibition [%]
CC(Nc1nncc(-c2cccc(F)c2)n1)c1ccc(F)cc1 (centres undefined)	0
FC(F)(F)c1ccc2nc(-c3cccc(-c4ccc(CNCCc5ccncc5)cc4)c3)[nH]c2c1	-1
CN1CCC(Oc2ccc(CN3CC[C@H](NC(=O)c4ccc(F)c(F)c4)C3)c3ccccc23)C1 (some centres undefined)	2
CCC1(C)CC(CCNCc2ccccc2O)(c2ccccc2OC)CCO1 (centres undefined)	-2
COc1ccc(N2CCN(CCCCNC(=O)c3ccc(NC(=O)c4cc(C(F)(F)F)cc(C(F)(F)F)c4)cc3)CC2)cc1OC	1
COc1ccc2nccc([C@@H](O)CN3CCC(NCc4cc5oc(=O)[nH]c5cc4F)CC3)c2c1	-2
CC(C)CCN=C(N)Nc1ccc(OCCCOc2ccc(NC(N)=NCCC(C)C)cc2)cc1	-3
COC(=O)c1ccc(NC(=O)Nc2cccc(CCNCc3ccccc3)c2)cc1	6
N#Cc1cccc(NC(=O)Nc2cccc(-c3ccc(-c4nc5ccc(C(F)(F)F)cc5[nH]4)cc3)c2)c1	-8
CC1CCC(C(C)C)C(OC(=O)CSc2nnc3c(n2)[nH]c2ccccc23)C1 (centres undefined)	-2
COC(=O)c1cc(C(=O)CN(Cc2ccccc2)C(C)C)ccc1O	-2
O=C(NCc1ccc(C(=O)NC2CCCCCC2)cc1)c1ccc(O)c(-c2ccc(Cl)c(Cl)c2)c1	-3
COc1ccc(NC(=O)c2ccc3[nH]c(-c4ccc(Cl)cc4)cc3c2)cc1OCCN(C)C	2
NC(N)=Nc1nc(-c2cccc(NC(=O)NCc3ccc(OC(F)(F)F)cc3)c2)cs1	4
